Screens (PubChem BioAssay)
An excerpt weighted towards active compounds, which were near 4% of everything screened.
Caspase-7 inhib: allosteric or competitive inhibitors of human caspase-7; P55210; recombinant caspase-7, Ac-DEVD-AFC fluorescence rate; Potency, µM (doses to about 57.5 µM), for inactives: at the top dose activity change, negative = inhibition, usual class: inhibitors; 75,000 compounds, 0.02% hits; active means well fitted inhibition curve with a large enough effect in the main read-out, with a control signal flat, not every such curve was filed as active; inconclusive means small, poorly fitted or top-dose-only effect, or a change in a side signal; further: % of control where 0% means no effect
Target sequence (P55210 24-198 limits assumed): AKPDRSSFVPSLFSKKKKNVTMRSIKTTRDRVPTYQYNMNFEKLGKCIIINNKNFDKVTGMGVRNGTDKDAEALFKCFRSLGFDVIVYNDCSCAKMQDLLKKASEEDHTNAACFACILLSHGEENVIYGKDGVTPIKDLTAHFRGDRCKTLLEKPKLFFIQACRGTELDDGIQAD
Target sequence (P55210 207-303 limits assumed): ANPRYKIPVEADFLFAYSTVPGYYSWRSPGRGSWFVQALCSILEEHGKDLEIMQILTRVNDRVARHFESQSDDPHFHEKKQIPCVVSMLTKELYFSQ
HEK293 cAMP ctrl: raises cAMP in parental HEK293 cells, TSHR agonist counter-screen; parental HEK293 CNG cAMP sensor, membrane potential fluorescence; Potency, µM (titrated, usually from 57.1 µM), inactives show at the highest dose activation, usual class: activators; 73,000 compounds, 2.5% hits; AID 938; further: % of control where 0% means no effect; nearly all actives have a fitted effect of over 55% in size
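Parental HEK 293 cells stably expressing a cAMP-gated CNG channel were loaded with membrane potential dye containing 100 uM RO 20-1724 for 60 min. Compound added for 30 min; depolarization read as fluorescence intensity at 590 nm.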
TSHR ag: agonists of human thyroid stimulating hormone receptor | P16473 | HEK293-CNG-TSHR cells (CNG channel as cAMP sensor), membrane potential dye, cAMP | Potency, µM (titrated, usually from 57.1 µM), inactives show at the highest dose activation, actives largely listed as activators | 73,000 compounds, 0.48% hits | AID 926; active means well fitted activation curve with a large enough effect in the main read-out, with a control signal flat, not every such curve was filed as active; inconclusive means small, poorly fitted or top-dose-only effect, or a change in a side signal; inactive means no such curve, though single readings can be large or run the other way; % of control where 0% means no effect;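 further: the control signal comes from parental cells without the receptor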
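HEK 293 cells stably expressing TSHR and a modified CNG channel, with CNG-only parental cells as counterscreen, were preloaded 60 min at room temperature with membrane potential dye containing 100 uM RO 20-1724. Compound exposure was 30 min, and depolarization was read as fluorescence at 590 nm.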
GBA activity: human lysosomal glucosylceramidase modulation | P04062 | purified enzyme, resorufin glucoside fluorescence (screen aimed at inhibitors), 20 min | Potency, µM | 48,000 compounds, 1.1% hits | AID 360; in the data active means potency below about 15 µM; inconclusive means mostly about 16 µM to 33 µM;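 further: the screen sought inhibitors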
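Compounds titrated against 0.2 nM normal enzyme, 30 uM resorufin beta-D-glucopyranoside substrate, citrate/phosphate buffer with taurocholate and tween-20, pH 5.9. Reaction ran 20 min at room temperature; fluorescence (Ex 548/Em 600) gave AC50.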
PK Bst: pyruvate kinase (B. stearothermophilus) modulation | 51,000 compounds, 1.2% hits | Potency, µM | purified pyruvate kinase, luminescence ATP production; ribose 5-phosphate activator present at AC10 | AID 361; in the data active means potency below about 11 µM; inconclusive means mostly about 12 µM to 25 µM;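 the screen sought inhibitors and activators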;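 further: scaled between full activation by ribose 5 phosphate and full inhibition by luteolin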
Caspase-1 inhib: blocks human caspase-1 allosterically or competitively; P29466; Caspase-1 enzyme, Ac-WEHD-AFC fluorogenic rate; Potency, µM (series often up to 57.5 µM), inactives show at the highest dose activity change, negative = inhibition, actives largely listed as inhibitors; 75,000 compounds, 0.03% hits; AID 900;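 further: plate controls were vehicle for no effect and no substrate for full effect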
Target sequence (P29466 120-297 limits assumed): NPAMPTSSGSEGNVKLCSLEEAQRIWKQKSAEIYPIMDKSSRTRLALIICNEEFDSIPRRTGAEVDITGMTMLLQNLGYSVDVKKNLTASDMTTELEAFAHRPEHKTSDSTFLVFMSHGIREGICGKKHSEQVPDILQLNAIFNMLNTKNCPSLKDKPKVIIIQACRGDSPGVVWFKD
Target sequence (P29466 317-404 limits assumed): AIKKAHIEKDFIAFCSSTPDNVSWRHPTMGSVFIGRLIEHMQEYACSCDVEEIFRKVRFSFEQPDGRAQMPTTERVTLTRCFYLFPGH
The depositor's hits bear a star; [ ] = remark or other dose. Unless noted, the call rests on the fitted dose curve; in most records, active means well fitted curve in the direction sought with a large enough effect; inconclusive means small, poorly fitted or top-dose-only effect, or another doubt; inactive means no such curve, though single readings can be large; an effect the other way counts as inactive or inconclusive. Potency means the concentration at half of the fitted maximal effect.

What do the screens show for `O=C(O)c1ccc(Cl)c(S(=O)(=O)Nc2ccccc2F)c1`?
Caspase-7 inhib: -1%; HEK293 cAMP ctrl: -1%; TSHR ag: -1%; Caspase-1 inhib: 1%

Results for CS(=O)(=O)c1ncc(Cl)c(C(=O)Nc2ccc(N3CCOCC3)cc2)n1 ?
Caspase-7 inhib: -1%; HEK293 cAMP ctrl: -18%; TSHR ag: -6%; GBA activity: >77; PK Bst: >57; Caspase-1 inhib: 4%

How did c1ccc2c(c1)CCN(c1nc3ccccc3n3cnnc13)C2 do in these assays?
Caspase-7 inhib: 20µM*; HEK293 cAMP ctrl: 2%; TSHR ag: 14%; Caspase-1 inhib: -23%

Results for CCCCn1c(SCc2nnc(-c3ccccc3)o2)nc2c1c(=O)n(C)c(=O)n2C ?
Caspase-7 inhib: -1%; HEK293 cAMP ctrl: 25µM*; TSHR ag: inconclusive; GBA activity: >77; PK Bst: >57; Caspase-1 inhib: 0%

How did Cc1cc(N2CCOCC2)nc(SCC(=O)c2ccccc2)n1 do in these assays?
Caspase-7 inhib: -2%; HEK293 cAMP ctrl: 16%; TSHR ag: 0%; GBA activity: >77; PK Bst: >57; Caspase-1 inhib: -1%

What do the screens show for `C=C1CC[C@@H](O)C/C1=C/C=C1\CCC[C@]2(C)[C@@H]1CC[C@H]2[C@@H](C)/C=C\[C@@H](C)C(C)C`?
HEK293 cAMP ctrl: 3%; TSHR ag: 13%

Results for CCC[C@H](Sc1nc(N)nc2nc[nH]c12)C(=O)O ?
Caspase-7 inhib: 1%[11.5 µM]; HEK293 cAMP ctrl: 24%[11.4 µM]; TSHR ag: 6%[11.4 µM]; Caspase-1 inhib: 1%[11.5 µM]

How did CCCn1c(SCC(=O)Nc2ccccc2C(=O)OC)nc2c1c(=O)n(C)c(=O)n2C do in these assays?
Caspase-7 inhib: 0%; HEK293 cAMP ctrl: inconclusive; TSHR ag: inconclusive; GBA activity: >77; PK Bst: >57; Caspase-1 inhib: 1%

What do the screens show for `N[C@@H]1C=CC=C(C(=O)O)C1`?
Caspase-7 inhib: 2%; HEK293 cAMP ctrl: -7%; Caspase-1 inhib: 2%

What do the screens show for `CCOC(=O)C(C)(C)[C@H](O)C(C)C`?
Caspase-7 inhib: 1%[11.5 µM]; HEK293 cAMP ctrl: -6%[11.4 µM]; TSHR ag: 7%[11.4 µM]; Caspase-1 inhib: -6%[11.5 µM]

How did Cc1ccc(-c2nnn(CC(=O)N(Cc3cccs3)C(C(=O)NC3CCCC3)c3ccco3)n2)o1 (stereo unspecified) do in these assays?
Caspase-7 inhib: -2%; HEK293 cAMP ctrl: 13µM*; TSHR ag: inconclusive; GBA activity: >77; PK Bst: >57; Caspase-1 inhib: -6%

What do the screens show for `N#CCCn1c(=O)c(-c2ccccc2)nc2cnc(Nc3ccccc3)nc21`?
Caspase-7 inhib: inconclusive; HEK293 cAMP ctrl: 10µM*; TSHR ag: inconclusive

How did COc1ccc(C(c2nnnn2C2CCCCC2)N2CCN(c3ccc(OC)cc3)CC2)cc1 (stereo unspecified) do in these assays?
Caspase-7 inhib: 0%; HEK293 cAMP ctrl: 16%; TSHR ag: 18%; PK Bst: >57; Caspase-1 inhib: 0%

How did O=C(Nc1ccc2nc(-c3ccco3)[nH]c2c1)c1ccco1 do in these assays?
Caspase-7 inhib: -3%; HEK293 cAMP ctrl: 23%; TSHR ag: 8%; GBA activity: >77; PK Bst: 10*; Caspase-1 inhib: -3%

How did Cc1cc(=O)oc2cc(O[C@@H]3O[C@H](C(=O)O)[C@@H](O)[C@H](O)[C@H]3O)ccc12 do in these assays?
Caspase-7 inhib: -1%; Caspase-1 inhib: 1%

Results for Cc1ccc(C)c(S(=O)(=O)N2CCC(c3nc4c(nnn4Cc4ccc(F)cc4)c(=O)[nH]3)CC2)c1 ?
Caspase-7 inhib: -2%; HEK293 cAMP ctrl: 5%; TSHR ag: 3%; GBA activity: 7.1*; PK Bst: >57; Caspase-1 inhib: -1%

How did CC(C)(C)c1ccc(OCC(=O)O)c(Cl)c1 do in these assays?
Caspase-7 inhib: 0%[11.5 µM]; HEK293 cAMP ctrl: 11%[11.4 µM]; TSHR ag: 6%[11.4 µM]; Caspase-1 inhib: 0%[11.5 µM]

How did CCCCNc1nc(C)nc2c1nc(-c1ccccc1)n2CCCN(C)C do in these assays?
Caspase-7 inhib: -1%; HEK293 cAMP ctrl: 28%; TSHR ag: 22%; Caspase-1 inhib: -2%

What do the screens show for `CC(=O)C(Sc1nn(C)c(=S)s1)C(=O)Nc1ccccc1` (stereo unspecified)?
Caspase-7 inhib: 0%; HEK293 cAMP ctrl: 20µM*; TSHR ag: inconclusive; PK Bst: >57; Caspase-1 inhib: 1%

How did CCCC[C@@H]1C[C@H]1C(NC(=O)c1ccco1)c1ccc(-c2ccccc2)cc1 (stereo partly specified) do in these assays?
Caspase-7 inhib: -4%; HEK293 cAMP ctrl: 17%; TSHR ag: -5%; Caspase-1 inhib: -2%

How did CC(=O)[C@@H](C)CCO[C@@]1(C)OCC[C@@H]1C do in these assays?
Caspase-7 inhib: 1%[11.5 µM]; HEK293 cAMP ctrl: -11%[11.4 µM]; TSHR ag: -2%[11.4 µM]; Caspase-1 inhib: 1%[11.5 µM]

What do the screens show for `Cn1cccc1C(=O)N1CCC2(CC1)CN(C(=O)Nc1cccc(C#N)c1)C2`?
Caspase-7 inhib: -1%; HEK293 cAMP ctrl: -5%; TSHR ag: 8%; Caspase-1 inhib: -1%

Results for Cc1cc(N2CCOCC2)nc2ccc(NC(=O)CCC(=O)N3CCC(C)CC3)cc12 ?
Caspase-7 inhib: -1%; HEK293 cAMP ctrl: -2%; TSHR ag: 5%; GBA activity: 1.7*; Caspase-1 inhib: -2%

How did O=C(Nc1ccc(F)cc1)c1cccc2c1C(=O)N(Cc1ccccn1)C2 do in these assays?
Caspase-7 inhib: -1%; HEK293 cAMP ctrl: inconclusive; TSHR ag: inconclusive; PK Bst: 11*; Caspase-1 inhib: 0%

Results for Cc1ccc(OCC(=O)Nc2ccc3c(c2)nc(CCN2CCOCC2)n3C)cc1 ?
Caspase-7 inhib: -1%; HEK293 cAMP ctrl: 25µM*; TSHR ag: inconclusive; GBA activity: >77; Caspase-1 inhib: -2%

How did Cc1ccc(C)c(OCC(O)CN2C(C)CCCC2C)c1 (stereo unspecified) do in these assays?
Caspase-7 inhib: -1%; HEK293 cAMP ctrl: inconclusive; TSHR ag: inconclusive; GBA activity: >77; PK Bst: >57; Caspase-1 inhib: -1%

Results for Cc1nn(Cc2ccccc2)c(Cl)c1C(=O)OCc1nnc(-c2ccc(Cl)cc2)o1 ?
Caspase-7 inhib: -9%; HEK293 cAMP ctrl: 25µM*; TSHR ag: inconclusive; GBA activity: >77; PK Bst: inconclusive; Caspase-1 inhib: -5%

What do the screens show for `COCCn1c(=O)c(C)nc2cnc(Oc3ccc(OC)cc3)nc21`?
Caspase-7 inhib: -3%; HEK293 cAMP ctrl: 32µM*; TSHR ag: inconclusive; Caspase-1 inhib: -2%
